According to the supplement of paper PMC9492666:
Counter-ions that a name gives are not always drawn.

tested on: MDA-MB-231; assay: relative cell viability, compound + RSL3, vs DMSO (fraction of DMSO control); higher = less growth inhibition; conditions: 72 h
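Further: breast cancer cell viability read out with the CCK-8 kit after co-treatment of each compound with the ferroptosis inducer RSL3.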

SMILES | relative cell viability
Cc1nc2ccc(C(=O)N3CCC4(CC3)CC(=O)c3c(cnn3C(C)C)C4)cc2[nH]1 + COC(=O)c1ccc([C@H]2c3[nH]c4ccccc4c3C[C@H](C(=O)OC)N2C(=O)CCl)cc1 [RSL3] | 0.591
CCCc1cc(-c2nc(-c3ccc(NS(C)(=O)=O)cc3)cs2)ccn1 + COC(=O)c1ccc([C@H]2c3[nH]c4ccccc4c3C[C@H](C(=O)OC)N2C(=O)CCl)cc1 [RSL3] | 0.551
c1ccc([C@H]2CN3CCSC3=N2)cc1 [Levamisole hydrochloride] + COC(=O)c1ccc([C@H]2c3[nH]c4ccccc4c3C[C@H](C(=O)OC)N2C(=O)CCl)cc1 [RSL3] | 0.53
CC(C)(C)NC(=O)[C@H]1CC[C@H]2[C@@H]3CC[C@H]4NC(=O)C=C[C@]4(C)[C@H]3CC[C@]12C [Finasteride] + COC(=O)c1ccc([C@H]2c3[nH]c4ccccc4c3C[C@H](C(=O)OC)N2C(=O)CCl)cc1 [RSL3] | 0.645
CC(C)OC(=O)C(C(=O)OC(C)C)=C1SC=CS1 [Malotilate] + COC(=O)c1ccc([C@H]2c3[nH]c4ccccc4c3C[C@H](C(=O)OC)N2C(=O)CCl)cc1 [RSL3] | 0.547
CC1=C(/C=C/C(C)=C/C=C/C(C)=C/C=C/C=C(C)/C=C/C=C(C)/C=C/C2=C(C)C(=O)[C@@H](O)CC2(C)C)C(C)(C)C[C@H](O)C1=O [Astaxanthin] + COC(=O)c1ccc([C@H]2c3[nH]c4ccccc4c3C[C@H](C(=O)OC)N2C(=O)CCl)cc1 [RSL3] | 0.689
